# Laboratory results reported in ChEMBL document CHEMBL1961873, “Compounds: GSK PKIS; Assays: Nanosyn kinase panel” (2012).
# Columns and labels:
# [1] = molecular target: Serine/threonine-protein kinase 26 (Homo sapiens) (UniProt Q9P289); conditions: at 1 µM;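 note: mean inhibition of MST4 kinase activity, reported from the GSK PKIS inhibitor-set screening panel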
# [2] = molecular target: Serine/threonine-protein kinase PAK 1 (Homo sapiens) (UniProt Q13153); conditions: at 0.1 µM
# [3] = molecular target: Serine/threonine-protein kinase PAK 1 (Homo sapiens) (UniProt Q13153); conditions: at 1 µM
# [4] = molecular target: Serine/threonine-protein kinase PAK 2 (Homo sapiens) (UniProt Q13177); conditions: at 0.1 µM
# Chain of Serine/threonine-protein kinase PAK 2 (Homo sapiens) (Q13177 whole entry): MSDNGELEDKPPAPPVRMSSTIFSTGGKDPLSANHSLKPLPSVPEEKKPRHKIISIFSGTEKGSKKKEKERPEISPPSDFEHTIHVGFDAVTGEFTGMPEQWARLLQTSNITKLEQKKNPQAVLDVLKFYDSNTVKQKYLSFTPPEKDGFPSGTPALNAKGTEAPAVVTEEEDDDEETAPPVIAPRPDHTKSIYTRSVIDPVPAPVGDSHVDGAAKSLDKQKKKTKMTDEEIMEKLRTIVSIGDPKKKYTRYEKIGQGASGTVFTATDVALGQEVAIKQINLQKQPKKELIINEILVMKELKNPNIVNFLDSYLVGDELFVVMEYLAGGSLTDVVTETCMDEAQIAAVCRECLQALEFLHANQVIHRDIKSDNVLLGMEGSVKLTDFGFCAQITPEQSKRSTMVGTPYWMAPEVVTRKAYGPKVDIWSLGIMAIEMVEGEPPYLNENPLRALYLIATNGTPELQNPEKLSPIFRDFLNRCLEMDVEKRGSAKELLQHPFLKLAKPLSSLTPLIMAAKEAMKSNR
# [5] = molecular target: Serine/threonine-protein kinase PAK 2 (Homo sapiens) (UniProt Q13177); conditions: at 1 µM
# [6] = molecular target: Serine/threonine-protein kinase PAK 3 (Homo sapiens) (UniProt O75914); conditions: at 0.1 µM
# Chain of Serine/threonine-protein kinase PAK 3 (Homo sapiens) (O75914 whole entry, looked up): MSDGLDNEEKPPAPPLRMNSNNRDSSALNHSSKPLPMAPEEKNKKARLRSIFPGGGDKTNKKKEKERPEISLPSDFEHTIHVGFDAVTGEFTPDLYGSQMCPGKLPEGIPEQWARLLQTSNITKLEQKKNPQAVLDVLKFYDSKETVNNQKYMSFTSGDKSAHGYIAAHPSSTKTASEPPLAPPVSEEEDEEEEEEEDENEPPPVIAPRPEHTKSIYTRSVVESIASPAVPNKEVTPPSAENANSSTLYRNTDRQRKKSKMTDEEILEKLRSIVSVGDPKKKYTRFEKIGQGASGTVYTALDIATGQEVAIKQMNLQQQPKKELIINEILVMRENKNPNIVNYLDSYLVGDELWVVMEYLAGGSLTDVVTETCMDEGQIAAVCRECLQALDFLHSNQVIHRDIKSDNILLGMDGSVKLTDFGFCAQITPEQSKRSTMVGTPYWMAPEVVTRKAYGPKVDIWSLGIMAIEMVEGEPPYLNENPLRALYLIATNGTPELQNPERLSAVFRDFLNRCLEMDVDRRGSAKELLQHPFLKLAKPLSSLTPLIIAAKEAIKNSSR
# [7] = molecular target: Serine/threonine-protein kinase PAK 3 (Homo sapiens) (UniProt O75914); conditions: at 1 µM
# [8] = molecular target: Serine/threonine-protein kinase PAK 5 (Homo sapiens) (UniProt Q9P286); conditions: at 0.1 µM
# Chain of Serine/threonine-protein kinase PAK 5 (Homo sapiens) (Q9P286 whole entry, looked up): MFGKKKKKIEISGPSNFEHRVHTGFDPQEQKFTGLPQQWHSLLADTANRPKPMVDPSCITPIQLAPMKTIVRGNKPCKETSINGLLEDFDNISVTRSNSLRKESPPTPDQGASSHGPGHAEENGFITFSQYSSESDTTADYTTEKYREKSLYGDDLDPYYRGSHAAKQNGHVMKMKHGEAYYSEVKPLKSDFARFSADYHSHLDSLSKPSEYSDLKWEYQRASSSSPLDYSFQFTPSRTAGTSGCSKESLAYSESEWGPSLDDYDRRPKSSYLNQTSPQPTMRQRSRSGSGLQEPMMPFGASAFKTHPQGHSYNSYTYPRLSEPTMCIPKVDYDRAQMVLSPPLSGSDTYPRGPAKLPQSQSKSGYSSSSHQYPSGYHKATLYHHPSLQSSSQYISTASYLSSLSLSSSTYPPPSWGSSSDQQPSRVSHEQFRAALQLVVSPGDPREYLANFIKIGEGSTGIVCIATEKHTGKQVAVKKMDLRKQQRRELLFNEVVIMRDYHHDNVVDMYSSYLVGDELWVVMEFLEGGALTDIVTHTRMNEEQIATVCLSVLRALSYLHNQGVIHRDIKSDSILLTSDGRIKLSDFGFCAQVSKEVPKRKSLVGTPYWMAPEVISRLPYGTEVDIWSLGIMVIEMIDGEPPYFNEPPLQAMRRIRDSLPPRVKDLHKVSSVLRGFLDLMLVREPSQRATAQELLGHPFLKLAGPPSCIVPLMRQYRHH
# [9] = molecular target: Serine/threonine-protein kinase PAK 5 (Homo sapiens) (UniProt Q9P286); conditions: at 1 µM
# [10] = molecular target: Serine/threonine-protein kinase PAK 6 (Homo sapiens) (UniProt Q9NQU5); conditions: at 0.1 µM
# Chain of Serine/threonine-protein kinase PAK 6 (Homo sapiens) (Q9NQU5 whole entry, looked up): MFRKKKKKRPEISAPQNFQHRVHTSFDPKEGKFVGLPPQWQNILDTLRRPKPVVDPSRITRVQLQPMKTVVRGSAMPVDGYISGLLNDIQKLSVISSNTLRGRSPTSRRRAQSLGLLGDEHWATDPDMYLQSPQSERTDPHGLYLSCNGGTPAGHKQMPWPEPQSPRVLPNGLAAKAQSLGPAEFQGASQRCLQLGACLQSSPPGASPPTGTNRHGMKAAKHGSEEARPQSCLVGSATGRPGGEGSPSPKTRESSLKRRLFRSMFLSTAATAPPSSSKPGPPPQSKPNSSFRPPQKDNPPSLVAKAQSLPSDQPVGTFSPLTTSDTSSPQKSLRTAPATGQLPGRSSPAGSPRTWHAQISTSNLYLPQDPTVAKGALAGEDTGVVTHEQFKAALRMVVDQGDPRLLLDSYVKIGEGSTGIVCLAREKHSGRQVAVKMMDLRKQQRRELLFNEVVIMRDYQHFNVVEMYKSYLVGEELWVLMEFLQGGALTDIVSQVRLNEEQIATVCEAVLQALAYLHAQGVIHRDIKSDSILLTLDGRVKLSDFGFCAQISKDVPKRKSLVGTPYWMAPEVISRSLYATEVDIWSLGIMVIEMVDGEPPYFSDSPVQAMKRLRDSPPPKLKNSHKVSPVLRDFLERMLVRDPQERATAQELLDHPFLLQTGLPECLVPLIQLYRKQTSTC
# [11] = tested on: Tyrosine-protein kinase ABL1 (Homo sapiens), P00519 [E255K]; conditions: at 0.1 µM
# [12] = tested on: Tyrosine-protein kinase ABL1 (Homo sapiens), P00519 [E255K]; conditions: at 1 µM
# [13] = tested on: Tyrosine-protein kinase ABL1 (Homo sapiens), P00519 [H396P]; conditions: at 0.1 µM
# [14] = tested on: Tyrosine-protein kinase ABL1 (Homo sapiens), P00519 [H396P]; conditions: at 1 µM
# [15] = tested on: Tyrosine-protein kinase ABL1 (Homo sapiens), P00519 [M351T]; conditions: at 0.1 µM
# [16] = tested on: Tyrosine-protein kinase ABL1 (Homo sapiens), P00519 [M351T]; conditions: at 1 µM
# [17] = tested on: Tyrosine-protein kinase ABL1 (Homo sapiens), P00519 [Q252H]; conditions: at 0.1 µM
# [18] = tested on: Tyrosine-protein kinase ABL1 (Homo sapiens), P00519 [Q252H]; conditions: at 1 µM
# [19] = tested on: Tyrosine-protein kinase ABL1 (Homo sapiens), P00519 [T315I]; conditions: at 0.1 µM
# [20] = molecular target: Serine/threonine-protein kinase PAK 6 (Homo sapiens) (UniProt Q9NQU5); conditions: at 1 µM
# Chain of Serine/threonine-protein kinase 26 (Homo sapiens) (Q9P289 2-416 limits assumed): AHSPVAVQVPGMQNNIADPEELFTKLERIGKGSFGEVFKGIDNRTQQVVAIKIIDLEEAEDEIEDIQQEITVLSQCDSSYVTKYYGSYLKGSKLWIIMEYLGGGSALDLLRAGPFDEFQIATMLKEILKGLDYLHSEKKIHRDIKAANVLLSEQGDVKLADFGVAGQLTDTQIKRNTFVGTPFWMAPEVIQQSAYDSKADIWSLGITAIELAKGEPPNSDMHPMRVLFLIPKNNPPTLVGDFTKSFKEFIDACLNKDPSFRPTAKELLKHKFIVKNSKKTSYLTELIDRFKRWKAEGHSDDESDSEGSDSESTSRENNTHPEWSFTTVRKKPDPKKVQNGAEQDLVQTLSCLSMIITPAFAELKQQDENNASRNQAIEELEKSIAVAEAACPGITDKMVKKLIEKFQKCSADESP
# Chain of Serine/threonine-protein kinase PAK 1 (Homo sapiens) (Q13153 whole entry): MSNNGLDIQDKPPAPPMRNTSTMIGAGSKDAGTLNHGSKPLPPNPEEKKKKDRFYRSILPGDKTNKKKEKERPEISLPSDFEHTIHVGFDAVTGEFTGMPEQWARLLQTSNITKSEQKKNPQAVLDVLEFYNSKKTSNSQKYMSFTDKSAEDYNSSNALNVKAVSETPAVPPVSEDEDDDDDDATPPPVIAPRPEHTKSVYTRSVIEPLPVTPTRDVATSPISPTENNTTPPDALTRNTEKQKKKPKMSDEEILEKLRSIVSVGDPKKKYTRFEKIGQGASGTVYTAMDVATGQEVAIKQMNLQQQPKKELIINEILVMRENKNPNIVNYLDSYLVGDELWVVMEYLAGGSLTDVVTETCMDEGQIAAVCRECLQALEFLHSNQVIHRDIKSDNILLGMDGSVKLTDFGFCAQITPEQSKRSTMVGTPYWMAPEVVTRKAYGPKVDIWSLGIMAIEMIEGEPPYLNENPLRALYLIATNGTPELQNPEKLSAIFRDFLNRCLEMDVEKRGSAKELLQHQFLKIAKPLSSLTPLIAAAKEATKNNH
SMILES,inhibition [1] [%],inhibition [2] [%],inhibition [3] [%],inhibition [4] [%],inhibition [5] [%],inhibition [6] [%],inhibition [7] [%],inhibition [8] [%],inhibition [9] [%],inhibition [10] [%],inhibition [11] [%],inhibition [12] [%],inhibition [13] [%],inhibition [14] [%],inhibition [15] [%],inhibition [16] [%],inhibition [17] [%],inhibition [18] [%],inhibition [19] [%],inhibition [20] [%]
COc1ccc2ncnc(Nc3ccc(OCc4ccccc4)cc3)c2c1,-1.42,0.31,3.44,-0.61,0.47,2.33,2.78,-6.57,-2.45,-7.36,1.91,2.75,1.73,4.61,-1.29,2.67,0.25,4.68,0.02,
NC(=O)c1sc(-n2cnc3ccccc32)cc1OCc1ccccc1Br,-2.12,6.29,10,1.42,2.45,4.83,5.89,2.59,5.06,,2.67,4,4.21,6.63,0.66,3.16,3.16,4.86,3.2,-4.72
COc1cccc(-n2ncc3c(N/N=C/c4ccc(C)cc4)ncnc32)c1,-3.2,10,9.32,1.75,1.47,6.06,6.42,6.1,10.7,,18.9,65.3,28.1,73.5,25.4,73.7,37.6,81.4,5.28,-8.44
ON=C1CCc2cc(-c3nc(C4CCNCC4)[nH]c3-c3ccncc3)ccc21,-1.63,2.01,2.16,-0.65,-0.29,-0.94,-0.23,,,0.23,-0.03,0.64,0.53,2.54,0.36,1.06,1.13,2.38,1.29,0
CCS(=O)(=O)c1ccc(OC)c(Nc2nccc(N(C)c3ccc4c(C)n[nH]c4c3)n2)c1,0.16,3.86,6.28,1.58,1.86,5.97,5.09,1.92,0.85,,50.5,88.7,61.1,90.5,54,88.3,57.7,89.6,3.83,-6.63
Cc1ccc(Nc2ccnc(Nc3cccc(C(N)=O)c3)n2)cc1O,2.75,5.46,8.57,1.77,1.45,3.06,3.98,5.17,11.2,,71.2,93.4,76.5,94.4,74.4,95,67.6,91.5,7.09,4.03
NC(=O)c1cccc(Nc2nccc(Nc3cccc(F)c3)n2)c1,2.97,0.29,2.79,0.32,0.69,0.23,2.37,-1.35,1.21,,7.73,47,9.26,56.1,9.02,57.7,9.5,53.9,1.3,-5.46
CN1CCN(C(=O)c2ccc(NC(=O)Nc3ccc(N(C)c4ccnc(Nc5ccc(CS(C)(=O)=O)cc5)n4)cc3)cc2)CC1,12.8,-0.46,6.1,0.16,1.51,1.85,5.09,3.35,17.6,,3.11,29.9,18.1,67.8,24.1,72.6,21,69.6,17.6,-8.2
c1ccc(Nc2ncc(-c3ccccc3)o2)cc1,0.04,6.49,10.6,0.76,2.87,5.16,4.34,2.74,2.9,,2.44,8.33,6.74,20.6,1.76,17.6,5.59,13.7,-0.57,-5.22
Nc1nccc(-c2c(-c3ccc(F)cc3)ncn2CCCN2CCOCC2)n1,11.2,9.14,6.55,1.64,1.75,5.89,4.41,,3.01,-1.31,3.15,4.81,2.47,4.57,0.51,3.75,2.53,6.74,2.38,
NS(=O)(=O)c1ccc(NC=C2C(=O)Nc3ccc4ncsc4c32)cc1,78.9,7.91,8.35,2.5,4.68,5.33,6.6,,5.11,0.36,6.89,37.9,10.9,46.7,10.9,50.6,14.4,56.3,15,-1.77
Cc1ccc(C(=O)NC2CC2)cc1-c1ccc2[nH]ncc2c1,-0.24,-0.61,-2.6,-3.3,-4.55,-4.8,-3.91,-4.55,-2.43,1.46,-0.87,-0.81,-1.68,1.02,1.39,2.89,-1.32,2.09,-2.71,-8.86
CN(C)CCCn1c(-c2nonc2N)nc2cnccc21,-1.75,6.36,9.52,1.48,2.17,4.61,5.23,,-5.06,7.58,3.28,4.1,2.64,1.22,1.53,3.51,3.76,2.62,2.51,-2.15
